Test in all cases: NCI-60 one-dose screen, 48 h (100 = growth as untreated, 0 = no growth, -100 = all killed)
Holding throughout (conditions): 10 µM unless noted

Test [1] relates to NCI-H23 lung.
Test [2] concerns NCI-H226 lung.
In test [3] the test system is NCI-H322M lung.
The subject of test [4] is HOP-62 NSCLC.
Test [5] concerns NCI-H460 lung.
The test system of test [6] is NCI-H522 lung.
For test [7], the system named is A549/ATCC NSCLC.
The test system of test [8] is 786-0 renal.
Test [9] relates to COLO 205 colon.
Test [10] deals with DU-145 prostate.
Test [11] concerns K-562 leukemia.
The test system of test [12] is MALME-3M melanoma.
Test [13] relates to MDA-MB-231 breast.
Test [14] relates to RXF 393 renal.
Test [15] concerns SF-268 CNS.
The test system of test [16] is SF-295 CNS.
Test [17] has as its system SF-539 CNS.
The subject of test [18] is UACC-257 melanoma.
The subject of test [19] is M14 melanoma.

This is part of a sample that, as a whole, favours compounds with a hit. Of some 83,000 tested, about 20% had one in any assay.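 Cell lines were cultured in 96-well plates, exposed to a single compound concentration, and assessed for percent growth 48 hours later.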 Values without a mark were called inactive. Calls of active or inactive are those of the source. How the source made its calls: active means growth percent below 10; inactive means the rest.

As for `COC(=O)c1nc(-c2ccccc2)oc1S(=O)(=O)NCC(c1ccc(Cl)cc1)N1CCCCC1` (configuration not stated), the growth was 84.4% in test [1]; 88.5% in test [2]; 97.2% in test [3]; 90.9% in [4]; 85.6% in test [5]; 25.6% in test [6]. For the same molecule, the growth in test [7] was 85.3%; in [8], 59.8%; in test [9], 72.1%; in test [10], 97.9%; in [11] it was 9.15% (active); in test [12] it was 99.1%. Also, the growth in test [13] is 72.2%; in test [14] it was 82.7%; in test [15] it was 82.5%; in test [16], 102%; in [17], 88.1%; in test [18], 88%. The growth in test [19] is 38%.

`COc1ccc(/C=N/NC(=O)Cn2nnc3ccccc32)cc1`: the growth in test [1] is 101%; in [2], 96.4%; in test [3], 89.1%; in test [4], 99.9%; in [5], 96.6%; in test [6], 90.9%. The growth in test [7] is 96.5%; in [8], 103%; in test [9] it was 109%; in [10], 117%; in test [11], 93%; in test [12], 103%. In addition, the growth was 107% in test [13]; 93.7% in [14]; 85.5% in test [15]; 103% in test [16]; 105% in [17]; 95.2% in test [18]. The growth in test [19] was 109%.

As to `COC1CC(O)C2=C(CC3C(/C(C)=C\CC=C(C)C)CCC3(C)O2)C1=O` (configuration not stated), the growth in [1] is 97.9%; in test [2], 101%; in test [3], 101%; in [4], 105%; in test [5], 104%; in [6], 90.1%. The growth in test [7] was 95.2%; in [8], 103%; in test [9], 119%; in [10], 101%; in [11], 96.7%; in [12] it was 102%. For the same molecule, the growth was 115% in test [13]; 110% in [14]; 91.1% in test [15]; 107% in test [16]; 109% in test [17]; 95.2% in test [18]. Also, the growth in [19] is 106%.

Turning to `COc1ccc(Nc2nc(Nc3cc(C)[nH]n3)c3cc(OC)c(OC)cc3n2)cc1`, the growth is -74.7% [20 µM] (active) in [1]; -47.2% [20 µM] (active) in [2]; -100% [20 µM] (active) in [3]; -73.3% [20 µM] (active) in test [4]; -75.9% [20 µM] (active) in test [5]; -39.1% [20 µM] (active) in test [6]. Moreover, the growth was -61.2% [20 µM] (active) in test [7]; -83.3% [20 µM] (active) in test [8]; -61% [20 µM] (active) in [9]; -86.2% [20 µM] (active) in test [10]; -10.8% [20 µM] (active) in test [11]; -97.7% [20 µM] (active) in [12]. Further, the growth in test [13] is -94.2% [20 µM] (active); in test [14], -94.4% [20 µM] (active); in [15], -66.8% [20 µM] (active); in [16] it was -94.2% [20 µM] (active); in test [17], -97.2% [20 µM] (active); in test [18], -76.8% [20 µM] (active).

With `Cc1[nH]c(C2CC(c3ccc(C(F)(F)F)c(F)c3)=NN2C)c(C)c1C(=O)NCC(F)(F)F` (configuration not stated), the growth in [1] is 95.4%; in test [2] it was 93.3%; in test [3] it was 92.7%; in test [4] it was 106%; in test [5] it was 101%; in test [6], 88.9%. For the same molecule, the growth was 95.5% in test [7]; 109% in test [8]; 114% in test [9]; 96.3% in test [10]; 85.6% in test [11]; 93.8% in [12]. Further, the growth in test [13] was 85.4%; in test [14], 93.7%; in [15] it was 92.4%; in test [16], 94.9%; in test [17], 96.7%; in test [18], 97.9%. The growth in [19] is 115%.

Regarding `Cc1ccc2nc(/C=C/c3ccc(N(C)C)cc3)cc(C)c2c1`, the growth in test [1] was 42.1%; in test [2] it was 64.8%; in [3], 70.9%; in test [4], 32.4%; in test [5], 15.1%; in test [6], 25.1%. Also, the growth in [7] was 52.3%; in test [8], 35.1%; in test [9], 23.5%; in test [10], 47.2%; in test [11], 19.8%; in test [12], 39.8%. The growth was 38.4% in test [13]; 29.4% in [14]; 37.3% in test [15]; 12.5% in test [16]; 9.33% (active) in test [17]; 62.1% in [18]. Besides, the growth in test [19] was 13.2%.

On to `c1ccc(-c2nc(N3CCNCC3)c3oc(-c4ccccc4)nc3n2)cc1`, for which the growth was -66.8% (active) in [1]; -41.6% (active) in test [2]; -95.1% (active) in [3]; -67.9% (active) in test [4]; -81.1% (active) in test [5]; -28.3% (active) in test [6]. For the same molecule, the growth is -44.8% (active) in test [7]; -74.1% (active) in test [8]; -39.7% (active) in test [9]; -55.4% (active) in [10]; 2.28% (active) in test [11]; -93.9% (active) in [12]. The growth in test [13] was -87.1% (active); in test [14], -81.4% (active); in [15], -48.8% (active); in test [16] it was -73.6% (active); in [17], -95.9% (active); in test [18], 101%. In test [19], the growth was -60.3% (active).

On to `Cc1ccc(S(=O)(=O)c2nc(-c3ccccc3)oc2S(C)=O)cc1` (configuration not stated), for which the growth in [1] was 63.6%; in test [2], 62.6%; in test [3], 79.9%; in test [4] it was 78.5%; in [5], 73.1%; in test [6], -74.5% (active). The growth in [7] is 69.8%; in test [8], -64.5% (active); in test [9], -79.3% (active); in test [10], 47.3%; in test [11], -31.1% (active); in [12] it was -76.8% (active). The growth in test [13] is 4.23% (active); in test [14] it was -33.4% (active); in test [15], 55.9%; in test [16], 84.3%; in test [17], -22% (active); in test [18] it was 46.5%. In addition, the growth in test [19] was -80.6% (active).

As to `COc1cc(-c2c(-c3ccccc3)c[nH]c2C(=O)NCCCO)c(OC)c2c1OCO2`, the growth was 96.3% in test [1]; 95% in [2]; 95.9% in [3]; 98.2% in test [4]; 110% in test [5]; 93.9% in test [6]. Also, the growth in test [7] is 103%; in [8] it was 102%; in test [9], 114%; in test [10] it was 111%; in [11], 86.5%; in [12], 108%. Besides, the growth was 88.8% in [13]; 93.5% in [14]; 99.4% in test [15]; 101% in test [16]; 104% in test [17]; 106% in test [18]. For the same molecule, the growth in [19] is 105%.

Turning to `O=C1C(Nc2ccc(Br)cc2)=C(I)C(=O)c2ncccc21`, the growth in [1] was 10.6%; in test [2], 87.3%; in test [3], 84.4%; in test [4], 42.1%; in [5] it was 23.3%; in test [6] it was -46.2% (active). The growth in test [7] was 46.8%; in test [8], 44.4%; in [9], 23.5%; in [10], 20.5%; in test [11], 5.98% (active); in test [12] it was -6.23% (active). Moreover, the growth in test [13] is 6.88% (active); in test [14], 45.8%; in [15], 46.2%; in [16] it was 86.6%; in test [17], 15.3%; in [18] it was 49.3%. In test [19], the growth was 10.4%.

Take `CCOC(=O)CCC(=O)P(=O)(O)O`: the growth in [1] was 116%; in test [2] it was 110%; in test [3], 103%; in test [4], 97.8%; in test [5], 113%; in test [6], 84.7%. In addition, the growth in [7] is 96.9%; in test [8] it was 98.6%; in [9], 93.9%; in test [10] it was 114%; in [11], 8.96% (active); in [12], 103%. In addition, the growth in test [13] was 119%; in test [14], 122%; in [15], 114%; in test [16], 101%; in [17] it was 101%; in [18] it was 93%. The growth in test [19] was 92.4%.

With `O=C(OCC(O)(CO)C(=O)NC12CC3CC(CC(C3)C1)C2)c1ccc(Cl)cc1` (configuration not stated), the growth is 97.6% in [1]; 89.1% in test [2]; 103% in test [3]; 103% in test [4]; 105% in test [5]; 88.2% in test [6]. The growth in test [7] is 91.4%; in test [8], 99.4%; in test [9], 102%; in [10] it was 108%; in test [11] it was 91.4%; in test [12] it was 103%. Moreover, the growth in test [13] was 101%; in test [14], 101%; in test [15], 99.7%; in test [16], 93.1%; in [17], 107%; in [18], 99.2%. For the same molecule, the growth in test [19] was 98.7%.

The record behind these values is PubChem BioAssay (NCI).
